The list is not random: actives were taken first. Their share in the collection is about 3.6%.
Pf apPOL block: Pf-apPOL inhibitors, biochemical, fluorescence; Plasmodium falciparum apicoplast DNA polymerase (apPOL); inhibition, % at 10 µM; Recombinant Pf-apPOL, molecular beacon fluorescence, 1.5 h; 210,000 compounds, 0.25% hits
mHTT-CaM PPI inh: mutant huntingtin-calmodulin interaction inhibitors – biochemical, AlphaScreen, primary screen; P42858; AlphaScreen His-mHTT/GST-CaM binding, luminescence; inhibition, % at 15 µM; 190,000 compounds, 3.6% hits; AID 1671202, 2021;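 note: 0% = both proteins with DMSO and 100% = one protein alone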
* marks the source's active call; other numbers are inactive results; x = no result shown; ! = not active in a repeat. Cut-off read from the data, not from the text of the source: active = inhibition above about 50%; inactive = the rest.

SMILES	Pf apPOL block	mHTT-CaM PPI inh
Cc1cc(C)nc(N=C(N)Nc2ccc(Cl)cc2[N+](=O)[O-])n1	-3	0
COc1ccc(C2CC(c3ccccc3Cl)Nc3nc(N)nn32)cc1OC (stereo unspecified)	-6	26
COc1cc(C2C(C#N)=C(N)Oc3c2oc(CO)cc3=O)c([N+](=O)[O-])cc1OC (stereo unspecified)	4	22
O=C(CCN1C(=O)C2C3C=CC(C3)C2C1=O)Nc1cccc([N+](=O)[O-])c1 (stereo unspecified)	2	2
COc1cccc(N2C(=O)C(O)=C(C(C)=O)C2c2ccc([N+](=O)[O-])cc2)c1 (stereo unspecified)	-8	23
Cc1ccc(CNC(=O)C2CCN(c3nnc(-c4ccc(C)cc4)o3)CC2)cc1	-4	49
O=C(Nc1cc(Cl)cc(Cl)c1)c1ccc(F)c(S(=O)(=O)NCCc2ccccc2)c1	39	40
COc1ccc(Br)cc1/C=C1/SC(=Nc2ccccc2)NC1=O	-3	19
O=C(O)c1ccc(-c2ccc(/C=C3/NC(=O)N(Cc4ccc(F)cc4)C3=O)o2)cc1	-5	-3
O=C(CN1CCOCC1)N1N=C(c2ccccc2)CC1c1ccc(Cl)cc1 (stereo unspecified)	-3	39
COc1ccc(NC(=O)N2CCC3(CC2)NC(=O)c2ccccc2N3C)c(C)c1	-4	0
COc1ccc(NC(=O)CN2C(=O)C(c3ccc(C)cc3)=NC23CCCCC3)cc1	-9	-1
O=C(Nc1ccc2nn(-c3ccccc3)nc2c1)c1ccc([N+](=O)[O-])cc1Cl	-3	2
CS(=O)(=O)N1CCCCC1c1nncn1CC1CC1 (stereo unspecified)	-6	-8
O=C(Nc1cc(F)c2[nH]c(=O)ccc2c1)c1cccc(Cl)c1	4	-2
O=C(c1cccc(F)c1)N1CCCC(c2ccnc(Nc3ccccc3)n2)C1 (stereo unspecified)	0	18
COC(=O)C1CN(CCc2ccccc2)CCS(=O)(=O)N1Cc1ccc(OC)cc1 (stereo unspecified)	-2	7
Cc1nc(N2CCN(C(=O)c3cccc(F)c3)CC2)c2c3c(sc2n1)CCCC3	10	14
CC1CN(C(=O)C2CCCC2)CC1c1nc(-c2ccccc2)no1 (stereo unspecified)	-3	3
N#CC(=Cc1[nH]c2ccccc2c1O)C(N)=NCCc1ccccc1	-6	19
O=C(c1ccc(F)cc1)N1CCCC(c2ccnc(Nc3ccccc3)n2)C1 (stereo unspecified)	-1	28
OC1CC2CC1C1CCCC21 (stereo unspecified)	x	-6
O=S(=O)(Nc1ccc(F)c(Cl)c1)c1cccnc1	-2	5
Cc1cc(C)c(S(=O)(=O)N2CCCC2=O)c(C)c1	-12	-11
O=C1CCC[C@@H]2[C@@H](Cc3ccccc3)[C@@H](Nc3ccccc3)C[C@@H]3CCN1[C@@H]32	-5	70*
SMILES	Pf apPOL block	mHTT-CaM PPI inh
O=C1/C(=C/c2cccnc2)CN(Cc2ccccc2)C/C1=C\c1cccnc1	-6	14
CCC(=O)NC(c1ccc(OC)c(OC)c1)c1ccc2cccnc2c1O (stereo unspecified)	94*!	100*
CC(C)OCC(O)Cn1cnc2c1c(=O)[nH]c(=O)n2C (stereo unspecified)	-6	-1
Cc1ccccc1C(=O)Nc1ccc(N2CCN(C(=O)c3ccc(F)cc3)CC2)nc1	-4	-1
COc1ccc(CN2CCN(c3cc(C)ccc3C)CC2)cc1OC	0	9
O=S(=O)(O)c1ccc(O)c2ncccc12	-5	100*
COCOCCn1cc(CN2CCS(=O)(=O)N(Cc3ccc(-c4cccc(N(C)C)c4)cc3)C(C(C)C)C2=O)nn1 (stereo unspecified)	-3	57*
Nc1ccc(S(N)(=O)=O)cc1	x	-4
O=C(CSc1ccccn1)Nc1cc(C(F)(F)F)ccc1Cl	-5	-42
CCS(=O)(=O)NCC1CC(=O)N(c2ccc(Cl)cc2)C1 (stereo unspecified)	-6	-16
O=[N+]([O-])c1cc2c(cc1CNc1ccc3cn[nH]c3c1)OCO2	-1	45
CC1(C)c2ccccc2N(CC(N)=O)C12C=Cc1cc([N+](=O)[O-])ccc1O2 (stereo unspecified)	4	85*
CC(C)NC(=O)c1cc2nc3c(c(C(F)(F)F)n2n1)CCc1ccccc1-3	4	3
CCCN1CCn2cc(C(=O)N3CCN(c4ccc(Cl)cc4)CC3)nc2C1	-5	17
COc1cc(C2C3=C(CCCC3=O)Nc3ccc4ncccc4c32)ccc1OCc1ccccc1 (stereo unspecified)	-1	100*
Cc1cccc(Nc2c([N+](=O)[O-])cc([N+](=O)[O-])c3cccnc23)c1	-4	33
O=C(Nc1ccc(C(F)(F)F)cc1[N+](=O)[O-])O[C@H]1[C@H](Cc2ccccc2)NS(=O)(=O)[C@H]2C[C@@H]3C=C[C@]12O3	-5	65*
O=C(NC1CC2CC1CN2S(=O)(=O)c1ccc(F)c(Cl)c1)c1ccccc1 (stereo unspecified)	3	-6
Cc1cccc(CNC(=O)c2nn(C)c3c2CN(C(=O)c2ccccc2C)CC3)c1	-12	27
O=C1CCCC2=C1C(c1ccncc1)n1nc(-c3cccc(Cl)c3)nc1N2 (stereo unspecified)	-3	55*
O=C(NCc1ccc(F)c(Cl)c1)C1CCN(c2cncnc2N2CCCC2)CC1	2	90*
COc1nn(C)cc1C(=O)N1CCC(c2nnc(-c3ccco3)o2)CC1	-8	-19
CC(C)c1ccccc1NC(=O)CCN1C(=O)c2ccccc2C1=O	-3	4
O=C(Cn1cnc2sc3c(c2c1=O)CCCC3)NCc1ccco1	-3	10
O=S(=O)(NCC#CCN1CCc2ccccc2C1)c1cccs1	0	-6
SMILES	Pf apPOL block	mHTT-CaM PPI inh
C[C@@H](c1ccccc1)N1C[C@H](COCc2ccccc2)Oc2cc(N3CCC[C@H]3CO)ccc2S1(=O)=O	-7	47
O=C(c1cccc(Cl)c1)N1N=C(c2ccc(Cl)cc2)CC1(O)C(F)(F)F (stereo unspecified)	-2	-4
O[C@H]1C[C@H](c2ccc(Cl)cc2)N(Cc2cccs2)C[C@@H]1n1cc(-c2ccc(F)cc2)nn1	-2	100*
Nc1cccc(Oc2c(F)c(F)c(Oc3cccc(N)c3)c(F)c2F)c1	-6	42
CCS(=O)(=O)c1ccc2oc(=O)c(C=C(O)c3cccc(OC)c3)nc2c1	-3	9
COc1cccc(CC(=O)N2CCc3c(c(C(=O)NCc4ccc(F)cc4)nn3C)C2)c1	-5	69*
Cc1ccc(OCC(O)CN2CCN(c3ccc(F)cc3)CC2)cc1C (stereo unspecified)	-4	36
COc1ccc(NS(=O)(=O)c2ccc3[nH]c4c(c3c2)CCCC4)cc1	-5	80*
CCOc1cccc2c1OC1(CCCCC1)N1N=C(c3cccs3)CC21 (stereo unspecified)	-21	22
CC(C)N(CCCNC(=O)C1CCCN(S(=O)(=O)N2CCCC2)C1)Cc1ccccc1 (stereo unspecified)	-12	-4
O=C(c1ccc(Sc2ccc(F)cc2)c([N+](=O)[O-])c1)N1CCC2(CC1)OCCO2	-3	45
Cc1cccc(CC(=O)N2CCc3c(c(C(=O)NCc4ccc(Cl)cc4)nn3C)C2)c1	-12	59*
CC(C)(C)c1ccc(C2=NC(=O)C(CC(=O)O)S2)cc1 (stereo unspecified)	38	x
O=C1CC(c2ccco2)Cc2c1cnn2-c1nc2ccccc2[nH]1 (stereo unspecified)	-2	12
CC1=Nc2c([nH]c3ccccc23)-c2cc(C)ccc2N1	2	70*
Cc1ccc(C(NC(=O)c2ccccc2)c2ccc3cccnc3c2O)cc1 (stereo unspecified)	-3	100*
Nc1c(-c2ccccc2Cl)c2cc(Br)ccc2[nH]c1=O	-8	79*
O=C1C2C(c3ccccc3)CC=CC2[C@H](c2cccc(Br)c2)N1Cc1ccccc1 (stereo partly specified)	-1	100*
N=c1n(Cc2ccccc2)c2ccccc2n1CC(O)COc1ccc(Cl)cc1 (stereo unspecified)	7	60*
c1ccc(-n2cnnc2C2CCCN(Cc3ccccn3)C2)cc1 (stereo unspecified)	-28	87*
COc1ccc(C(=O)N2CCCC2COc2ccc(C(=O)NC(C)C)cc2)cc1 (stereo unspecified)	4	3

High-throughput results deposited in PubChem by University of Kansas High Throughput Screening Laboratory.
